Source: PubChem BioAssay AID1781 (National Center for Advancing Translational Sciences (NCATS), 2009)
Inconclusive results are not listed. Activity calls are given as the source filed them. Calls come from the whole dose curve; as a rule, active = well fitted curve in the direction sought with a large enough effect; inconclusive = small, poorly fitted or top-dose-only effect, or effect the other way, or another doubt; inactive = no such curve, though single readings can be large or run the other way.

target: Pyruvate kinase PKLR (Homo sapiens) (UniProt P30613); test: Confirmation Concentration-Response Assay for Activators of Human Liver Pyruvate Kinase; settings: purified hPK-L, Kinase-Glo ATP luminescence, 1 h; series mostly up to 57.5 µM
Sequence (P30613 whole entry, looked up): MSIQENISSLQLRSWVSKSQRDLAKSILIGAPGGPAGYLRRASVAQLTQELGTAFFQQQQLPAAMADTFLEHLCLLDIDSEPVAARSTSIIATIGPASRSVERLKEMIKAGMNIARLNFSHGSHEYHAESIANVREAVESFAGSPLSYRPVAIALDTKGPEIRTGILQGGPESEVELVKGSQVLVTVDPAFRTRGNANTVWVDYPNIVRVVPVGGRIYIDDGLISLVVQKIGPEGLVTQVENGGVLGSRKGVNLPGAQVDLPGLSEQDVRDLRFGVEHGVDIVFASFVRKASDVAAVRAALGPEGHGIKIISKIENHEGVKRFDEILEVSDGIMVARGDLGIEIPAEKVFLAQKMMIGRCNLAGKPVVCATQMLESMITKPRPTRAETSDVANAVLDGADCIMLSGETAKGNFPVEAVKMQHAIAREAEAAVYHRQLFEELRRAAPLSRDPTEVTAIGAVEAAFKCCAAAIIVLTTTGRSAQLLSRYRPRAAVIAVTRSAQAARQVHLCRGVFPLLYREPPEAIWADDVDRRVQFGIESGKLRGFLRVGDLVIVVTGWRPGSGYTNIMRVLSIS
From the text: Confirmatory assay NIH Chemical Genomics Center [NCGC] Matthew G. Vander Heiden, M.D., Ph.D. [Harvard Medical School, 77 Avenue Louis Pasteur, Boston, MA 02115] NCGC Assay Overview: Human pyruvate kinase liver (hPK-L) enzyme was supplied as a highly purified (>95% pure) preparation from Harvard Medical School and assayed for its ability to generate ATP from ADP using phosphoenolpyruvate (PEP) as a substrate. ATP generation was detected in a coupled reaction by luciferase-mediated luminescence, an ATP-dependent process. Pyruvate kinase substrates, PEP and ADP, were present in the assay at Km and approximately 10-fold below Km respectively. The enzyme was assayed at an intermediate level of activity to screen for both inhibitors and activators.
NCGC Assay Protocol Summary for L-isoform: Three uL of substrate mix (at r.t.) in assay buffer (50 mM Imidazole pH7.2, 50 mM KCl, 7 mM MgCl2, 0.01% Tween 20, 0.05% BSA) was dispensed into white solid bottom 1,536 well microtiter plates so that the final concentrations of substrates in the assay were 0.1 mM ADP and 0.5 mM PEP. 23 nL of compound were delivered by a pin tool and 1 uL of enzyme mix (final concentration of 0.1 nM) in assay buffer (4 degree Celsius) was added. Plates were incubated at room temperature for 1 hour. Two uL of detection mix (Kinase-Glo, Promega; at 4 degree Celsius protected from light) was added and luminescence read by a ViewLux (Perkin Elmer) at 1 second exposure/plate. Data were normalized to the uninhibited (row 31). Additionally, a no enzyme and 5-fold enzyme control was dispensed in row 32, split equally between the two conditions.

outcome, inactive:
O=S(=O)(NC1CCN(S(=O)(=O)c2ccc3c(c2)OCCO3)C1)c1c(F)cccc1F (stereo not given)
O=S(=O)(NC1CCN(S(=O)(=O)c2c(F)cccc2F)C1)c1ccc2c(c1)OCCO2 (stereo not given)
Cn1c2cc(C=O)sc2c2cnn(Cc3ccccc3F)c(=O)c21
CC(O)c1cc2c(s1)c1cnn(Cc3ccccc3F)c(=O)c1n2C (stereo not given)
CCCc1cc(F)c(S(=O)(=O)N2CCN(S(=O)(=O)c3ccc4c(c3)OCCO4)CC2)cc1F
O=S(=O)(c1ccc2c(c1)OCO2)N1CCN(S(=O)(=O)c2c(F)cccc2F)CC1
O=C(CN1C(=O)N/C(=C\c2cccn2-c2cccc(C(=O)O)c2)C1=O)Nc1ccccc1F
O=S(=O)(c1cccc(C(F)(F)F)c1)N1CCN(S(=O)(=O)c2ccc3c(c2)OCCO3)CC1
Cn1c2ccsc2c2cnn(Cc3ccccc3F)c(=O)c21
COc1ccc(Cn2ncc3c4sc(C)cc4n(C)c3c2=O)cc1F
Cc1cc2c(s1)c1cnn(Cc3ccc(F)cc3)c(=O)c1n2C
O=S(=O)(NC1CCN(S(=O)(=O)c2ccc3c(c2)OCCO3)CC1)c1c(F)cccc1F
Cc1nc2ccc(S(=O)(=O)N3CCN(S(=O)(=O)c4c(F)cccc4F)CC3)cc2s1
CC(=O)Nc1cc2c(s1)c1cnn(Cc3ccccc3F)c(=O)c1n2C
Cc1cc2c(s1)c1cnn(Cc3ccc(C(F)(F)F)cc3)c(=O)c1n2C
O=S(=O)(NCCCCCNS(=O)(=O)c1c(F)cccc1F)c1ccc2c(c1)OCCO2
Cc1cc2c(s1)c1cnn(Cc3ccc(C(C)C)cc3)c(=O)c1n2C
Cc1cc2c(s1)c1cnn(Cc3ccccc3Cl)c(=O)c1n2C
O=S(=O)(c1c(F)cccc1F)N1CCN(S(=O)(=O)c2c(F)cccc2F)CC1
Cc1cc2c(s1)c1cnn(Cc3ccc(C(F)(F)F)cc3F)c(=O)c1n2C
O=C(c1ccc2c(c1)OCCO2)N1CCN(S(=O)(=O)c2c(F)cccc2F)CC1
O=S(=O)(c1ccc2c(c1)OCCCO2)N1CCN(S(=O)(=O)c2c(F)cccc2F)CC1
Cn1c2cc(B(O)O)sc2c2cnn(Cc3ccccc3F)c(=O)c21
O=S(=O)(NCCNS(=O)(=O)c1c(F)cccc1F)c1ccc2c(c1)OCCO2
Cc1cc2c(s1)c1cnn(Cc3ccccc3)c(=O)c1n2C
Cn1c2cc([N+](=O)[O-])sc2c2cnn(Cc3ccccc3F)c(=O)c21
Cc1cc2c(s1)c1cnn(Cc3ccc(Cl)cc3)c(=O)c1n2C
Cc1ccc(Cn2ncc3c4sc(C)cc4n(C)c3c2=O)c(C)c1
Cc1cc2c(s1)c1cnn(-c3ccccc3)c(=O)c1n2C
COc1ccc(Cn2ncc3c4sc(C)cc4n(C)c3c2=O)cc1
CSc1cc2c(s1)c1cnn(Cc3ccccc3F)c(=O)c1n2C
O=S(=O)(NC1CCC(NS(=O)(=O)c2c(F)cccc2F)CC1)c1ccc2c(c1)OCCO2 (stereo not given)
Cc1cc2c(s1)c1cnn(Cc3cccc(F)c3F)c(=O)c1n2C
CC(C)c1cc2c(s1)c1cnn(Cc3ccccc3F)c(=O)c1n2C
Cn1c2cc(C#N)sc2c2cnn(Cc3ccccc3F)c(=O)c21
